Only some compounds are listed: those with a hit (about 10% of all), similar ones and a draw of the others.
JMJD2A Tudor = JMJD2A Tudor domain (human) inhibition; O75164; AlphaScreen JMJD2A-Tudor / H3K4me3 peptide binding; Potency, µM (titrated, usually from 114 µM), for the others: at the top dose activity change, negative = inhibition, most hits filed as inhibitors; actives 4.4% (n = 390,000); AID 504339; further: potency means the concentration at half of the fitted maximal effect; on the % scale 0 is the no-effect control and ±100 the full control effect; nearly all actives have a fitted effect of over 50% in size
HP1b chromo inh = HP1-beta chromodomain-methylated histone interaction inhibition | actives 0.56% (n = 390,000) | AlphaScreen HP1-beta / biotin-H3K9me3 peptide binding | P83916 | Potency, µM (highest dose often 114 µM), for the others: at the top dose activity change, negative = inhibition, usual class: inhibitors; further: potency means the concentration at half of the fitted maximal effect; nearly all actives have a fitted effect of over 70% in size
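AlphaScreen: HP1-beta (50 nM) preformed 30 min with biotin-H3(1-18)K9me3 peptide (50 nM) in PBS pH 7.4, 0.01% Tween-20. Compound added for 30 min at RT, then streptavidin donor/nickel chelate acceptor beads (10 ug/mL) for 30 min.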
BAZ2B inh = blocks human BAZ2B; AlphaScreen BAZ2B-H3K14Ac peptide displacement; Q9UIF8; actives 4.4% (n = 360,000); Potency, µM (top dose mostly 114 µM), without a hit: at the top dose activity change, negative = inhibition, usual class: inhibitors; further: potency means the concentration at half of the fitted maximal effect; on the % scale 0 is the no-effect control and ±100 the full control effect; nearly all actives have a fitted effect of over 60% in size
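BAZ2B (50 nM) with biotin-H3(5-23)K14Ac peptide (50 nM) in PBS pH 7.4, 0.01% Tween-20, preformed 30 min, then compound 30 min at room temperature; top concentration 110uM. AlphaScreen streptavidin donor/nickel chelate acceptor beads (10 ug/mL final), 20 min dark, signal read.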
CtBP-E1A inh = CtBP/E1A binding inhibition; AlphaScreen GST-E1A/His-CtBP binding, 1536-well; stronger effect = lower value; actives 0.49% (n = 340,000); AID 651724; activity change, % (no concentration beside the values); in the data active means activity change below about -65%; inconclusive means mostly about -30% to -63%; further: on the % scale 0 is the no-effect control and ±100 the full control effect
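AlphaScreen with 125 nM GST-E1A and 125 nM His-CtBP (5X stocks) in Tris pH 8.0, 300 mM NaCl, BSA, Tween 20, TCEP. Compounds preincubated 2 h at 37 deg C, then glutathione donor/nickel acceptor beads added for 1 h at 37 deg C in dark.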
Six1-Eya2 blk = Six1/Eya2 interaction inhibition; Q15475+O00167; AlphaScreen GST-Six1/His-Eya2 binding, biochemical; stronger effect = lower value; activity change, % (no concentration beside the values); actives 0.56% (n = 360,000); in the data active means activity change below about -65%; inconclusive means mostly about -30% to -63%; further: on the % scale 0 is the no-effect control and ±100 the full control effect
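Homogeneous AlphaScreen proximity assay pairing GST-Six1 with His-tagged Eya2 (added as 5X mix: 250 nM and 500 nM) in 50 mM Tris pH 8.0, 300 mM NaCl, 1 mM TCEP. Glutathione donor and nickel acceptor beads; 1 h, 37 °C, dark.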
G9a inh = G9a (human) methyltransferase inhibition; G9a H3K9 monomethylation, AlphaScreen, 2 h; Potency, µM (titrated, usually from 102 µM), without a hit: at the highest dose activity, negative = inhibition, most hits filed as inhibitors; actives 8.8% (n = 350,000); AID 504332; further: potency means the concentration at half of the fitted maximal effect; on the % scale 0 is the no-effect control and ±100 the full control effect; nearly all actives have a fitted effect of over 75% in size
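Signal arises when biotinylated H3K9 peptide, once monomethylated, bridges streptavidin donor and antibody-captured acceptor beads. Enzyme at 20 nM was preincubated 15 min with test compounds; peptide 500 nM and SAM 20 uM then reacted for 2 h.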
Starred values were filed as active, the others as inactive; ? = inconclusive; / = no result given; ! = a repeat was not active; [ ] = remark or other dose. Unless noted, the call rests on the fitted dose curve; in most records, active means well fitted inhibition curve with a large enough effect; inconclusive means small, poorly fitted or top-dose-only effect; inactive means no such curve, though single readings can be large or run the other way.

SMILES	JMJD2A Tudor	HP1b chromo inh	BAZ2B inh	CtBP-E1A inh	Six1-Eya2 blk	G9a inh
COc1cccc(Nc2ncc3nc(C)c(=O)n(CCc4ccccc4)c3n2)c1	/	/	/	/	/	0%[0.501 µM]
Nc1nn(-c2ccccc2)c(N)c1N=Nc1ccccc1F	?	-33%	35µM*	-4	?	?
CCCc1cc(=O)[nH]c(SCC(=O)CSc2nc(CCC)cc(=O)[nH]2)n1	5%	44%	-2%	-3	-3	56µM*
CCC1=NN2C(=N)/C(=C\c3cccn3-c3ccc(OC)cc3)C(=O)N=C2S1	79µM*	-12%	32µM*	/	1	?
Cc1ccc2nc(N3C(=O)C(O)=C(C(=O)c4ccc(C)o4)C3c3cccc(O)c3)sc2c1 (stereo not drawn)	?	-10%	?	-1	-5	32µM*
Cc1ccccc1NC(=O)CN1CCN(C)CC1	3.2µM*	28µM*	28µM*	8	5	10µM*
COc1ccc(NC(=O)Cn2nnc(C(=O)NCCc3ccc(OC)c(OC)c3)c2N)c(OC)c1	-19%	10%	-13%	/	-1	5%
COc1ccc(CCn2c(=N)c(C(=O)N3CCN(C)CC3)cc3c(=O)n4ccccc4nc32)cc1	-23%	7%	-9%	-12	-9	40µM*
c1ccc(COc2ccc(OCCCNC3CCCC3)cc2)cc1	5µM*	-54%	45µM*	-2	-16	?
N=C1/C(=C\c2ccc(OC(=O)c3ccco3)cc2)C(=O)N=C2SC=NN12	?	-11%	/	-28	-30	-45%
CCOC(=O)c1sc(NC(=S)NC(=O)c2ccccc2)c(C(=O)OCC)c1C	-18%	-6%	9%	2	-4	17%[59 µM]
CC1(C)CC(=O)C(CC(=O)NC(=O)NCc2ccccc2)=C(O)C1	-11%	32%	4%	3	3	21%[59 µM]
[O-]/C(=C(\C(=S)Nc1ccc(SC(F)F)cc1)[n+]1ccccc1)c1cc(Cl)ccc1Cl	?	-18%	?	-3	-23	35µM*
CCOc1cc(CNCC2CCCN2CC)cc(Cl)c1OC (stereo not drawn)	-12%	12%	-23%	-6	2	/
C=CCOc1ccc(/C=C\c2nc(O)c([N+](=O)[O-])c(=O)[nH]2)cc1OC	-29%	14%	-31%	-12	-12	79µM*
Cc1[nH]n(-c2ccccc2)c(=O)c1/C=N/N1CCOCC1	-8%	9%	-34%	0	1	?
Cc1c(CN2CCN(CC(C)(C)C)C(CCO)C2)[nH]c2ccccc12 (stereo not drawn)	-13%	-3%	-33%	/	-2	71µM*
CC(C)n1c(O)c(N=NC(=O)C2COc3ccccc3O2)c2ccccc21 (stereo not drawn)	?	-22%	?	-4	-25	35µM*
CC(C)OC(=O)c1ccc(NC(=O)CSc2nc3ncccc3[nH]2)cc1	-8%	42%	-13%	5	-3	0%
CC1CCN(C(=O)c2ccc(-c3ccccc3Cl)o2)CC1	113%	?	?	-6	1	40µM*
COc1cc(/C=C2/C(=O)NN(c3ccccc3)C2=O)cc(Br)c1O	?	-24%	?	/	4	40µM*
COc1cc(C2C(C(=O)N3CCOCC3)=C(C)NC3=C2C(=O)CCC3)ccc1OC(C)=O (stereo not drawn)	2%	15%	-2%	10	4	1.6µM*
Cc1ccc(NS(=O)(=O)c2cc3c(cc2/C=C/c2ccccc2)NC(=O)CO3)cc1C	-9%	/	/	/	/	/
O=C(O)C1C2C=CC(C2)C1C(=O)N1CCc2ccccc21 (stereo not drawn)	-16%	20%	5%	3	2	0%[12.7 µM]
O=C(CSc1nc2ccccc2c2nc(-c3ccccc3)nn12)Nc1ccc(F)cc1	-22%	42%	-5%	/	/	9%[59 µM]
SMILES	JMJD2A Tudor	HP1b chromo inh	BAZ2B inh	CtBP-E1A inh	Six1-Eya2 blk	G9a inh
O=C(CCN=C1NS(=O)(=O)c2ccccc21)N1CCc2ccccc2C1	-10%	10%	-2%	-1	5	-1%
COc1ccccc1-n1c(CNC(=O)c2cccc([N+](=O)[O-])c2C)n[nH]c1=S	20µM*	37%	-6%	2	8	?
COCc1cc(=O)[nH]c(Nc2nc3ccc(C)cc3o2)n1	-21%	52%	?	-87*	-84*	31%[59 µM]
Cc1ccc(Cl)cc1NC(=O)CSc1sc2c(O)cc(=O)[nH]c2c1C#N	-27%	-26%	-14%	-5	-5	-7%[59 µM]
O=C(COC(=O)c1cccs1)Nc1nc(-c2ccccc2)cs1	-5%	32%	0%	0	-1	40µM*
COc1cccc(C2NC(=S)NC3=C2CCc2ccccc23)c1 (stereo not drawn)	-12%	-3%	-6%	-9	4	7.9µM*
COc1cc(CN(C(=O)COc2ccc(Cl)c(C)c2)c2ccccn2)cc(OC)c1OC	-6%	40%	-5%	/	/	-9%[59 µM]
COc1ccccc1/C=C1\SC(=S)N(CCC(=O)NNC(=O)c2ccccc2OC)C1=O	-17%[57.1 µM]	-9%	3%	0	2	2%
O=C(O)c1c(C(=O)O)c(-c2ccc(Cl)c(Cl)c2)n2c1CSC2	-22%	2%	-37%	-1	-5	45µM*
CCOC(=O)C1CCCN(C(=O)c2ccccc2NC(=O)C2=C(C)OCCS2)C1 (stereo not drawn)	-9%	32%	-14%[57.1 µM]	-1	3	-6%
COc1ccc(C(=O)NC(C)c2ccncc2)cc1S(=O)(=O)N(C)Cc1ccccc1 (stereo not drawn)	-19%	17%	3%	1	5	11%[2.33 µM]
COc1cc(/C=C(\C#N)c2nc3ccc(C)cc3[nH]2)cc([N+](=O)[O-])c1O	40µM*	35µM*	13µM*	-75*	-73*	/
COc1ccc(S(=O)(=O)c2nnn(-c3ccccc3Cl)c2N)cc1	-7%	25%	-7%	4	0	34%[59 µM]
COc1ccc(N2C(=O)c3cccc4c(N(C)CCO)ccc(c34)C2=O)cc1	-17%	14%	3%	/	-1	9%
O=S(=O)(c1cccc(-c2csc(N/N=C/c3ccco3)n2)c1)N1CCOCC1	?	-15%	?	-22	1	45µM*
Cc1ccc(OCC(=O)NN=C2c3ccccc3-c3ccccc32)cc1	?	-9%	-1%	6	0	10%[59 µM]
COc1ccc(CNc2ccc3cn[nH]c3c2)c(OC)c1OC	?	-4%	?	-30	-22	8.9µM*
CN(C)c1ncc2nc(-c3ccc(F)cc3)c(=O)n(CCc3ccccc3)c2n1	/	/	/	/	/	26%[0.501 µM]
COc1ccc(NC(=O)Nc2ccccc2SC)cc1	-9%	29%	-14%	-2	1	50µM*
CCOC(=O)c1oc2ccccc2c1CN1CCN(c2ccccc2)CC1	79µM*	-17%	56µM*	-22	?	?
Cc1csc(NC(=O)CN(C)S(=O)(=O)c2cccc3cccnc23)n1	-17%	59%	-3%	-2	2	-3%
COc1ccc(S(=O)(=O)N2CCN(c3ccccc3OC)CC2)cc1C(=O)N1CCCCC1	-13%	12%[57 µM]	-13%	4	5	7%
